Molecules are shown by their SMILES. This is part of a sample that, as a whole, favours compounds with a hit. Of some 79,000 tested, about 15% had one in any assay. Unmarked numbers belong to inactive results. Calls of active or inactive are those of the source. Rule as the data show it: active = growth inhibition above about 70%; inactive = the rest. Where a SMILES comes first, the peptide text is derived from it. The star is where a group is joined. Cbz = O=C(OCc1ccccc1)*

Among the data in PubChem BioAssay (NCI) are growth inhibition values, retold here.

The nature of assay [1]: NCI Yeast Anticancer Drug Screen. Data for the rad50 strain (AID 155).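 Also: 0% = growth of vehicle-only cultures of the same strain.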 The settings on record: S. cerevisiae rad50 strain growth inhibition; at 50.0 µM; active compounds read high. An outline of the steps:
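Inhibition values express reduced yeast growth in compound-treated cultures relative to vehicle-treated controls.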

A short description of assay [2]: NCI Yeast Anticancer Drug Screen. Data for the mec2-1 strain (AID 157). The settings on record: S. cerevisiae mec2-1 strain, at 50.0 µM, active compounds read high. An outline of the steps:
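Compounds were applied to mec2-1 yeast cells. Their growth was then compared with that of vehicle-treated cultures to give growth inhibition.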

A short description of assay [3]: NCI Yeast Anticancer Drug Screen. Data for the sgs1 mgt1 strain (AID 161).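 Also: 0% = growth of cultures given vehicle only.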 The settings on record: S. cerevisiae sgs1 mgt1 strain, at 50.0 µM, active compounds read high. Put shortly:
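Growth of a repair-deficient yeast mutant was monitored after compound treatment and expressed as inhibition relative to vehicle-treated cultures.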

The nature of assay [4]: NCI Yeast Anticancer Drug Screen. Data for the cln2 rad14 strain (AID 165).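 Also: 0% = growth equal to vehicle treated cultures.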 To be noted: S. cerevisiae cln2 rad14 strain, at 50.0 µM, active compounds read high. An outline of the steps:
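Strain: cln2 rad14 yeast, altered in cell cycle control and DNA damage repair. Read-out: growth inhibition vs vehicle.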

Assay [5] in a line: NCI Yeast Anticancer Drug Screen. Data for the bub3 strain (AID 167). To be noted: S. cerevisiae bub3 mutant strain, at 50.0 µM, active compounds read high. An outline of the steps:
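Steps: expose the mutant yeast strain to compound; grow alongside vehicle-treated cultures; measure growth; express inhibition against the vehicle cultures.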

Assay [6] in a line: NCI Yeast Anticancer Drug Screen. Data for the mlh1 rad18 strain (AID 175). To be noted: S. cerevisiae mlh1 rad18 strain growth inhibition; at 50.0 µM; active compounds read high. An outline of the steps:
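A repair-deficient yeast strain is exposed to test compound, and growth is scored relative to vehicle-treated controls.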

Consider `OC1COC(C2CCCO2)OC1` (stereo unspecified), for which the growth inhibition in assay [1] was 10.4%; in assay [2], -6.2%; in assay [3], -2.35%; in assay [4] it was 1.35%; in assay [5], -13.7%; in assay [6], 11.8%.
Regarding `O=c1cc(Nc2ccccc2)c2ccccc2[nH]1`, the growth inhibition is -3.3% in assay [1]; -20.1% in assay [2]; 7.3% in assay [3]; 12.6% in assay [4]; -15.3% in assay [5]; 23.3% in assay [6].
`COc1ccc2nc(NC(=O)C(=O)C(C#N)c3ccc(CC#N)cc3)sc2c1` (stereo unspecified): the growth inhibition in assay [1] is -4.3%; in assay [2], 11.4%; in assay [3], 4.5%; in assay [4], -4.85%; in assay [5], 0.15%; in assay [6], -5.75%.
With `CCOC(=O)CCC(NC(=O)OCc1ccccc1)C(=O)NC(CCC(=O)OCC)C(=O)OCC` (stereo unspecified) (Cbz-Glu(OEt)-Glu(OEt)-OEt; configuration not given here), the growth inhibition in assay [1] was 17.9%; in assay [2] it was 3.15%; in assay [3], -11.4%; in assay [4] it was 7.55%; in assay [5], 4.65%; in assay [6], -25.8%.
For `CS(=O)(=O)O[C@H]1[C@H](O)c2ccccc2[C@@H]1N=[N+]=[N-]`, the growth inhibition in assay [1] was 13.5%; in assay [2], 3.95%; in assay [3], -2.05%; in assay [4], -3%; in assay [5], -10.2%; in assay [6] it was -51.4%.
Turning to `O=Cc1ccccc1Cl`, the growth inhibition in assay [1] was 28%; in assay [2] it was 12.9%; in assay [3] it was 16.8%; in assay [4], -15.2%; in assay [5], 10.9%; in assay [6] it was 13.8%.
On to `c1ccc(CNCCN(Cc2ccccc2)Cc2ccccc2)cc1`, for which the growth inhibition in assay [1] is 31.6%; in assay [2], -1.8%; in assay [3], 36.4%; in assay [4], -11.8%; in assay [5], 30.4%; in assay [6], 25.7%.
For `C=CCNC(=O)N(CCCC(NC(C)=O)C(=O)NCc1ccccc1)Cc1ccccc1` (stereo unspecified), the growth inhibition is 2.5% in assay [1]; -2.85% in assay [2]; -8.85% in assay [3]; 26.4% in assay [4]; -5.25% in assay [5]; -10.2% in assay [6].
With `CC(C)CCCC(C)C1CCC2C3C(O)CC4CCCCC4(C)C3CCC12C` (stereo unspecified), the growth inhibition was 96.7% (active) in assay [1]; 97.8% (active) in assay [2]; 98% (active) in assay [3]; 95.2% (active) in assay [4]; 95.7% (active) in assay [5]; 97.9% (active) in assay [6].
Consider `CCOC(=O)C(Cc1ccc(Cl)cc1)(Cc1ccc(Cl)cc1)C(=O)OCC`, for which the growth inhibition in assay [1] was 0.75%; in assay [2], -30.4%; in assay [3], -18%; in assay [4], 6.15%; in assay [5], -15.8%; in assay [6], -10.7%.
Take `N#CCC(=O)N/N=C/c1ccccc1`: the growth inhibition is 8.3% in assay [1]; -27.1% in assay [2]; 0.55% in assay [3]; 9.95% in assay [4]; -5.85% in assay [5]; 9.4% in assay [6].
Take `CC1(C)[C@@H]2CC[C@](C)(O)[C@H]1C2`: the growth inhibition in assay [1] was 0.45%; in assay [2], -1.05%; in assay [3], -1.65%; in assay [4], 8.5%; in assay [5] it was -3.15%; in assay [6] it was 2.3%.
Consider `Clc1ccnnc1Cl`, for which the growth inhibition in assay [1] is -17.7%; in assay [2] it was -30.8%; in assay [3] it was -43%; in assay [4] it was 13.2%; in assay [5], -37.5%; in assay [6], -15.7%.
In the case of `CC1(C)CC(=O)C(C(CCC2CCCCC2=O)C2C(=O)CC(C)(C)CC2=O)C(=O)C1` (stereo unspecified), the growth inhibition in assay [1] was 38.5%; in assay [2] it was 7.95%; in assay [3], 10%; in assay [4], 1.95%; in assay [5], 9.35%; in assay [6], 19.6%.
For `O=C(Nc1cccc(O)c1)C(O)C(O)C(O)C(O)CO` (stereo unspecified), the growth inhibition in assay [1] is -10.8%; in assay [2], 14.4%; in assay [3], 18.2%; in assay [4], 10.6%; in assay [5], 9.05%; in assay [6], 10.9%.
Take `CC(CC(=O)O)C(C)(C#N)C(=O)O` (stereo unspecified): the growth inhibition is 1.8% in assay [1]; 1.4% in assay [2]; 2.8% in assay [3]; -41.5% in assay [4]; 0.05% in assay [5]; -4.95% in assay [6].
For `CCCOC(=O)C(O)Cc1ccccc1` (stereo unspecified), the growth inhibition in assay [1] is -26.9%; in assay [2], 18.2%; in assay [3] it was 5.95%; in assay [4], -0.35%; in assay [5] it was -11.1%; in assay [6] it was -34.3%.
With `COc1ccc(NC(=O)C(=O)Cc2ccc([N+](=O)[O-])c([N+](=O)[O-])c2CC(=O)C(=O)Nc2ccc(OC)cc2OC)c(OC)c1`, the growth inhibition in assay [1] was 0.35%; in assay [2], -36.1%; in assay [3] it was -44%; in assay [4], 17.8%; in assay [5], 6.15%; in assay [6] it was 8.05%.
In the case of `Nc1ccc([N+](=O)[O-])c(F)c1`, the growth inhibition in assay [1] is -6.05%; in assay [2], -6.8%; in assay [3] it was -3.25%; in assay [4], -11.8%; in assay [5], 10.1%; in assay [6] it was 9.15%.
On to `CC(=O)NC1c2ccccc2C(C)(C)C12CCC1(CC2)OCCO1` (stereo unspecified), for which the growth inhibition is -33.5% in assay [1]; -17.1% in assay [2]; -4.8% in assay [3]; 0.05% in assay [4]; -3.8% in assay [5]; -40.8% in assay [6].
`CN(C)c1ccc(N=C2C=CC(=C(C#N)C#N)c3ccccc32)cc1`: the growth inhibition in assay [1] is -24%; in assay [2], -6.05%; in assay [3], -14.2%; in assay [4] it was -34%; in assay [5], -20.9%; in assay [6], -50%.
